Only some compounds are listed: those with a hit (about 4.8% of all), similar ones and a draw of the others.
Mot1-301 SUMO: blocks SUMOylation pathway, rescuing yeast Mot1-301 growth | growth rescue, % at 18.8 µM | S. cerevisiae Mot1-301 growth rescue, ATP luminescence, 38.5C; percent above DMSO median, 100 means doubled | hit rate 1% among 320,000 | AID 2716;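 active means every valid replicate shows activation above 250% relative to neutral control wells; inactive means the rest, any valid replicate at or below 250%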;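 further: OY570 slx delta 5 strain wells were the positive control but not used for scaling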
HIF activator: HIF pathway transcriptional activation | U2OS HRE-luciferase reporter, luminescence; normalized: DMSO 0%, desferrioxamine 100% | activation, % at 7.5 µM (by protocol) | hit rate 0.32% among 300,000;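 active means mean activation of at least 10% of the iron chelator positive control signal, with at least half of replicates also reaching 10%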
AI-2 QS mod: modulators of Vibrio harveyi AI-2 quorum sensing system | Vibrio harveyi JMH597 AI-2 luminescence/OD600 ratio, 9 h; stronger effect = lower value; strain lacks LuxN and CqsS sensors; 0 = neutral-control median | activity change, % at 7.5 µM | hit rate 0.4% among 300,000 | AID 2094; in the data active means activity change below about -75%, passing the limit was not always enough;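 further: luminescence divided by OD600 gain over 9 h not by final OD600 alone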
ALR H2O2 inh: inhibitors of human sulfhydryl oxidase ALR; purified ALR, DTT oxidation, H2O2 HRP-luminol luminescence; P55789; AID 485317; hit rate 3.8% among 290,000; inhibition, % (concentration not given with the values);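 active means mean replicate inhibition above about 79%, with every replicate also reaching it, limit read from the data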
Target sequence (P55789 whole entry, looked up): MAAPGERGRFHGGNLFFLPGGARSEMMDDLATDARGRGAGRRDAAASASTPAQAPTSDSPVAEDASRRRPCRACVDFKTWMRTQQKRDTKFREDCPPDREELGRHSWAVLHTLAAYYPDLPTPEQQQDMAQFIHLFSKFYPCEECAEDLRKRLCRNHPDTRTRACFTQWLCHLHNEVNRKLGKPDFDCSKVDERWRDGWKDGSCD
Mot1 SUMO dose: SUMO pathway inhibitors in yeast Mot1-301 growth | 2,300 tested, under 10 active | shares compounds with Mot1-301 SUMO | S. cerevisiae Mot1-301 galactose growth, ATP luminescence, 24 h; -100 = growth of slx-deleted rescue strain | AID 493004 | growth activity, percent, % at 42 µM;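 active means Signal drops as the depositor expects, and the fitted half-maximal dose is no more than ten times the top valid tested dose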;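 further: more negative values mean stronger growth rescue toward the control strain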
An asterisk follows results filed as active; [ ] = another dose, or the depositor's remark.

`COCCN(C(=O)c1csnn1)C(C(=O)NC1CCCCC1)c1ccccc1` (configuration not stated) gave Mot1-301 SUMO 441.1*, HIF activator -0.4, AI-2 QS mod 25.9, ALR H2O2 inh 4.8 and Mot1 SUMO dose 0.6.
`Cc1cc(C)cc(OCC(=O)N2CCN(c3ncccn3)CC2)c1` gave Mot1-301 SUMO 3.0 and ALR H2O2 inh 1.6.
Screening CCC(c1nnnn1C1CCCC1)N1CCN(c2cccc(OC)c2)CC1 (configuration not stated) returned Mot1-301 SUMO 747.4*, HIF activator -0.3, AI-2 QS mod 23.9, ALR H2O2 inh 98.0* and Mot1 SUMO dose -0.1[21 µM].
For CS(=O)(=O)N(CC(=O)N1CCCC1)c1cccc(Cl)c1Cl the results were Mot1-301 SUMO 530.4*, HIF activator 0.1, AI-2 QS mod 17.2, ALR H2O2 inh 4.4 and Mot1 SUMO dose 0.1.
CC(=O)c1ccc(N2C(=O)CC(N3CCN(S(=O)(=O)c4cc(C)ccc4C)CC3)C2=O)cc1 (configuration not stated) was read as Mot1-301 SUMO 19.5 and ALR H2O2 inh -0.1.
For Cc1cc(C(=O)N/N=C/c2c(C)[nH]c3ccccc23)n[nH]1 the results were Mot1-301 SUMO 5.5, HIF activator 0.2 and AI-2 QS mod 29.5.
For COc1ccccc1NS(=O)(=O)c1cc(Cl)ccc1OC the results were Mot1-301 SUMO 442.4*, HIF activator 2.6, AI-2 QS mod -6.0, ALR H2O2 inh -1.7 and Mot1 SUMO dose 0.9.
`Cc1cccc(C)c1NC(=O)C1(N(Cc2ccco2)C(=O)CC2NC(=O)NC2=O)CCCCC1` (configuration not stated) gave Mot1-301 SUMO 413.5*, HIF activator -0.1, AI-2 QS mod 3.2, ALR H2O2 inh 1.7 and Mot1 SUMO dose -0.3.
`O=C(c1ccc(F)cc1)N1CCCC(N2CCN(Cc3ccc4c(c3)OCO4)CC2)C1` (configuration not stated) gave Mot1-301 SUMO -5.0, HIF activator -1.3, AI-2 QS mod 11.8 and ALR H2O2 inh -4.7.
`CS(=O)(=O)N(CC(=O)N1CCCC1)Cc1ccc(Cl)c(Cl)c1` gave Mot1-301 SUMO -6.3, HIF activator -0.8, AI-2 QS mod 14.1 and ALR H2O2 inh 13.0.
For O=C(COc1ccccc1)NCCS(=O)(=O)N1CCN(c2ccccc2)CC1 the results were Mot1-301 SUMO 380.0*, HIF activator -3.0, AI-2 QS mod 12.6, ALR H2O2 inh -4.2 and Mot1 SUMO dose 0.1.
`CCOC(=O)c1c(C)c(C(=O)N2CCN(C(=O)c3ccco3)CC2)c(C)n1C` gave Mot1-301 SUMO 6.4, HIF activator 0.2, AI-2 QS mod 6.9 and ALR H2O2 inh -1.5.
`O=C(/C(=N\Nc1ccc(Br)cc1)Sc1nnnn1-c1ccccc1)c1ccccc1` gave Mot1-301 SUMO 739.3*, HIF activator 0.1, AI-2 QS mod 9.1, ALR H2O2 inh 7.7 and Mot1 SUMO dose 0.3.
For C=CCNC(=O)c1cc(-c2cccnc2)nc2ccccc12 the results were Mot1-301 SUMO 441.3*, HIF activator -0.4, AI-2 QS mod 27.6, ALR H2O2 inh -4.2 and Mot1 SUMO dose 0.8.
For CCOc1ccc(N2CC(C(=O)NC3CCSC3=O)CC2=O)cc1 (configuration not stated) the results were Mot1-301 SUMO 172.7, HIF activator 0.4 and AI-2 QS mod 9.8.
CCCc1nn(C(=O)c2ccccc2)c2c1C(=O)CC(C)(C)C2 was read as Mot1-301 SUMO -5.3, HIF activator 0.0, AI-2 QS mod 12.1 and ALR H2O2 inh 58.0.
`Cn1nccc1C(=O)N1CCN(c2ccccc2Cl)CC1` gave Mot1-301 SUMO 4.3, HIF activator 0.2, AI-2 QS mod -0.8 and ALR H2O2 inh 0.8.
CCC(=O)Nc1ccc(S(=O)(=O)NCc2ccco2)cc1 was read as Mot1-301 SUMO 659.5*, HIF activator 0.1, AI-2 QS mod 37.7, ALR H2O2 inh -2.8 and Mot1 SUMO dose 0.7.
`CCCCN(C(=O)c1ccc(NC2CC2)c([N+](=O)[O-])c1)c1c(N)n(CC(C)C)c(=O)[nH]c1=O` gave Mot1-301 SUMO -2.9 and ALR H2O2 inh 0.8.
CCOc1cc(N2CCOCC2)c(OCC)cc1NC(=O)c1nn(CC)c(=O)c2ccccc12 was read as Mot1-301 SUMO 0.3 and ALR H2O2 inh -76.2.
Screening CC(=O)c1cccc(N(C(=O)CNC(=O)c2ccco2)C(C(=O)NC2CCCC2)c2ccncc2)c1 (configuration not stated) returned Mot1-301 SUMO -18.9, HIF activator 0.0, AI-2 QS mod 17.4 and ALR H2O2 inh -9.2.
COc1ccc(-c2cc(=O)oc3cc(OC(C)C(=O)NCc4ccccn4)ccc23)cc1 (configuration not stated) was read as Mot1-301 SUMO -13.5, HIF activator -0.5, AI-2 QS mod 24.8 and ALR H2O2 inh -2.1.
`Cc1cnc(CN2CCc3c([nH]c4ccccc34)C2C2CCCCC2)[nH]1` (configuration not stated) gave Mot1-301 SUMO -8.2, HIF activator -0.1, AI-2 QS mod 18.5 and ALR H2O2 inh 17.3.
Screening O=C(Cn1nc(C(F)(F)F)c2c1CCCC2)N1CCOCC1 returned Mot1-301 SUMO 772.3*, HIF activator -0.4, AI-2 QS mod 5.7, ALR H2O2 inh -27.0 and Mot1 SUMO dose -0.2.
`Cc1ccc(C(C[N+](=O)[O-])c2c(C)[nH]n(-c3ccccc3)c2=O)cc1` (configuration not stated) gave Mot1-301 SUMO 401.2*, HIF activator 6.3, AI-2 QS mod 30.3, ALR H2O2 inh 4.3 and Mot1 SUMO dose -1.5.
Screening COc1ccc(S(=O)(=O)N2CCOC23CCN(S(=O)(=O)c2ccccc2)CC3)cc1 returned Mot1-301 SUMO -1.0, HIF activator 0.2, AI-2 QS mod 15.3 and ALR H2O2 inh 14.7.
`O=C(O)c1cccc(N2C(=O)C3C4C=CC(C4=C(c4ccccc4)c4ccccc4)C3C2=O)c1` (configuration not stated) gave Mot1-301 SUMO 598.6*, HIF activator -0.3, AI-2 QS mod -1.8, ALR H2O2 inh 35.6 and Mot1 SUMO dose 0.2.
CN(C)C(CNC(=O)c1cc(S(=O)(=O)N(C)Cc2ccccc2)ccc1Cl)c1ccco1 (configuration not stated) was read as Mot1-301 SUMO 3.3, HIF activator -0.5, AI-2 QS mod 9.7 and ALR H2O2 inh -1.4.
`CCN(CC(=O)NCc1ccc(Cl)cc1)C(=O)/C=C/c1ccc(C#N)cc1` gave Mot1-301 SUMO 821.2*, HIF activator -0.4, AI-2 QS mod 15.5, ALR H2O2 inh 5.5 and Mot1 SUMO dose 0.8.
For COc1cccc(CNc2ccc(F)c(Cl)c2)c1OC the results were Mot1-301 SUMO 29.9, HIF activator -0.4, AI-2 QS mod 8.9 and ALR H2O2 inh inconclusive.
CCOC(=O)C1(Cc2ccccc2C)CCCN(C(=O)c2ccc(OC)o2)C1 (configuration not stated) was read as Mot1-301 SUMO -3.7, HIF activator 0.0, AI-2 QS mod 23.1 and ALR H2O2 inh 6.7.
`CCCC(=O)Oc1c(S(=O)(=O)c2ccc(C)cc2)c(C)nn1C(C)(C)C` gave Mot1-301 SUMO 635.5*, HIF activator -0.1, AI-2 QS mod 6.1 and Mot1 SUMO dose -1.0.
`CC1CC(C)(C)N2C(=O)C3(Nc4ccccc4S3)c3cccc1c32` (configuration not stated) gave Mot1-301 SUMO 722.8*, HIF activator -0.6, AI-2 QS mod 12.2, ALR H2O2 inh 48.9 and Mot1 SUMO dose -2.4.
